# Screening data deposited in PubChem by Broad Institute.
# Compounds with a hit are over-represented: about 2.3% of the library has one in this group of screens.
# Pf Dd2 inh = P. falciparum Dd2 growth inhibitors, primary screen, SYBR Green fluorescence, single dose replicates; activity change, % at 10 µM; 2.3% of 94,000 active; 72 h; active compounds read low; in the data active means activity change below about -80%
# C diff growth = C. difficile growth inhibitors, primary screen, HTS; growth activity, negative = inhibition, % at 16 µg/mL (by protocol); AID 1259249, 2017; 0.25% of 86,000 active; Clostridium difficile clinical isolate growth, OD600, 24 h; active compounds read low;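 active means mean growth activity at or below -80% and every replicate also at or below -80%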
# Numbers stand for hits; 0 = inactive; ? = inconclusive; - = no result given.
SMILES,Pf Dd2 inh,C diff growth
C[C@@H]1CCCCO[C@H](CN(C)C(=O)Nc2ccc(C(F)(F)F)cc2)[C@@H](C)CN([C@@H](C)CO)C(=O)c2cc(NS(=O)(=O)c3ccccc3)ccc2O1,-84,0
Cc1cccc(-c2ccc(C3[C@@H]4CN(Cc5cccc(F)c5)C[C@H]3N4)cc2)c1 (stereo partly drawn),0,-96.9
C[C@H](C(=O)N(C)C[C@@H]1OCc2ccccc2-c2c(n(C)c3ccccc23)C(=O)N([C@@H](C)CO)C[C@@H]1C)c1ccccc1,-83,0
COc1ccc(NC(=O)N(C)C[C@@H]2Oc3ccc(NS(=O)(=O)c4c(C)noc4C)cc3C(=O)N([C@H](C)CO)C[C@@H]2C)cc1,0,-
Cc1ccc(-c2ccc([C@@H]3[C@H](CO)N4CCCCN(C(=O)Nc5ccccc5)C[C@@H]34)cc2)cc1,0,-92
COc1cccc(CN2C[C@@H]3N[C@H](C2)C3c2ccc(-c3ccc(C#N)cc3)cc2)c1 (stereo partly drawn),?,0
C[C@@H]1CN([C@@H](C)CO)C(=O)c2cccc(NC(=O)CCCCCC(=O)Nc3ccccc3N)c2O[C@@H]1CN(C)S(=O)(=O)c1ccc(F)cc1,-92,0
O=C(c1ccccc1)N1Cc2ccccc2[C@H]2OC(c3ccc(OCCCO)cc3)=N[C@@]2(CCS(=O)(=O)c2ccccc2)C1=O,-,0
COc1ccc2c3c([nH]c2c1)[C@H](CO)N(C(=O)CN(C)C)CC31CCN(CC2CCCCC2)CC1,-89,0
C[C@@H]1CN([C@@H](C)CO)C(=O)c2cc(NC(=O)Cc3cn(C)c4ccccc34)ccc2O[C@H]1CN(C)C(=O)Nc1cccc2ccccc12,0,-
C[C@@H]1CCCCO[C@H](CN(C)C(=O)Nc2ccc(C(F)(F)F)cc2)[C@H](C)CN([C@H](C)CO)C(=O)c2cc(NC(=O)Cc3ccccc3)ccc2O1,-85.7,0
C[C@H](CO)N1C[C@H](C)[C@H](CN(C)Cc2cccc(O)c2)OCc2cn(nn2)CCCC1=O,0,0
C[C@H](CO)N1C[C@H](C)[C@@H](CN(C)C(=O)Nc2ccc(C(F)(F)F)cc2)Oc2ccc(NC(=O)Nc3cccc4ccccc34)cc2C1=O,0,0
Cc1ccc(S(=O)(=O)Nc2ccc3c(c2)C(=O)N([C@@H](C)CO)C[C@H](C)[C@@H](CN(C)C(=O)Nc2cccc4ccccc24)OCCCC[C@H](C)O3)cc1,-83,0
Cc1ccc(S(=O)(=O)Nc2ccc3c(c2)C(=O)N([C@H](C)CO)C[C@@H](C)[C@H](CN(C)S(=O)(=O)c2ccc(Cl)cc2)OCCCC[C@@H](C)O3)cc1,-81,0
C/C=C/c1ccc2c(c1)[C@@H]1[C@@H](CCN1C(=O)C1CCCC1)[C@H](CO)N2,0,0
CO[C@@H](CN(C)C(=O)c1cnccn1)[C@@H](C)CN([C@@H](C)CO)S(=O)(=O)c1ccc(C)cc1,0,-
C[C@@H]1CCCCO[C@@H](CN(C)S(=O)(=O)c2ccc(Cl)cc2)[C@@H](C)CN([C@@H](C)CO)C(=O)c2cc(NS(=O)(=O)c3ccccc3)ccc2O1,0,0
CCCNC(=O)Nc1ccc2c(c1)OC[C@H](C)N(Cc1ccccc1)C[C@H](C)[C@@H](OC)CN(C)C2=O,0,0
C[C@@H]1CN([C@@H](C)CO)C(=O)c2cc(NS(=O)(=O)c3ccccc3)ccc2O[C@@H](C)CCCCO[C@@H]1CN(C)S(=O)(=O)c1ccc(Cl)cc1,-85.1,0
COc1ccc(C#Cc2ccc3c(c2)[C@@H]2[C@@H](CCN2C(=O)C2CCC2)[C@H](CO)N3)cc1,-87.0,0
CNC[C@H]1Oc2ncc(-c3cccc(C(=O)N(C)C)c3)cc2C(=O)N([C@H](C)CO)C[C@H]1C,0,0
C[C@H]1CN([C@@H](C)CO)C(=O)c2cccc(NC(=O)Nc3ccc4c(c3)OCO4)c2O[C@@H]1CN(C)Cc1ccc(C(=O)O)cc1,0,0
CCCNC(=O)C[C@H]1C[C@H]2c3cc(N(C)C)ccc3O[C@H]2[C@H](CO)O1,0,0
C[C@@H]1CN([C@H](C)CO)C(=O)c2cccc(NC(=O)Nc3ccccc3)c2O[C@@H]1CN(C)Cc1ccc(C(=O)Nc2ccccc2N)cc1,-91,0
C[C@H](O)C#Cc1cnc2c(c1)C(=O)N([C@@H](C)CO)C[C@@H](C)[C@H](CN(C)C(=O)Cc1ccccn1)O2,0,0
COc1ccc2c3c(n(C)c2c1)[C@H](CO)N(CC1CCOCC1)CC31CN(C(C)=O)C1,0,-
COc1ccccc1-c1ccc2n(c1=O)C[C@@H]1[C@@H](CO)[C@H](C(=O)N(C)C)N[C@H]21,-,0
CCC(=O)Nc1ccc2c(c1)OC[C@H](C)N(Cc1ccccn1)C[C@@H](C)[C@@H](OC)CN(C)C2=O,0,-
